# This is a sample that favours compounds with a hit; in the whole collection about 8.9% have one here.
# MCF10A rereplic: A quantitative high throughput screen for small molecules that induce DNA re-replication in MCF 10a normal breast cells | AID 624296, 2012 | actives 2.9% (n = 350,000) | MCF 10A DNA re-replication, Hoechst nuclear intensity, 48 h | Potency, µM (titrated, usually from 46.1 µM), without a hit: top-dose activity, positive = re-replication, hits mostly activators; note: potency is the fitted concentration of half-maximal effect; % of control where 0% means no effect; nearly all actives have a fitted effect of over 50% in size
# SW480 rereplic: A quantitative high throughput screen for small molecules that induce DNA re-replication in SW480 colon adenocarcinoma cells; SW480 DNA re-replication, Hoechst DNA content imaging, 48 h; actives 1.8% (n = 340,000); Potency, µM (series often up to 46.1 µM), inactives show at the top dose re-replication activation, actives largely listed as activators; AID 624297, 2012; note: potency is the fitted concentration of half-maximal effect; % of control where 0% means no effect; nearly all actives have a fitted effect of over 55% in size
#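 250 cells/well; 23 nL cpd via pin tool; 48 hr, 37 C, 5% CO2; Hoechst 40 min; imager read of total nuclear intensity, ex 405/em 500-530 nm.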
# D3 ag: qHTS of D3 Dopamine Receptor Agonist: qHTS. D(3) dopamine receptor (Homo sapiens), P35462. D3R DiscoveRx beta-arrestin cells, luminescence, 90 min. max activation, %. actives 0.58% (n = 410,000). AID 652048, 2013; in the data active = max activation above about 30%; note: 0% is about no effect
# Target sequence (P35462 whole entry, looked up): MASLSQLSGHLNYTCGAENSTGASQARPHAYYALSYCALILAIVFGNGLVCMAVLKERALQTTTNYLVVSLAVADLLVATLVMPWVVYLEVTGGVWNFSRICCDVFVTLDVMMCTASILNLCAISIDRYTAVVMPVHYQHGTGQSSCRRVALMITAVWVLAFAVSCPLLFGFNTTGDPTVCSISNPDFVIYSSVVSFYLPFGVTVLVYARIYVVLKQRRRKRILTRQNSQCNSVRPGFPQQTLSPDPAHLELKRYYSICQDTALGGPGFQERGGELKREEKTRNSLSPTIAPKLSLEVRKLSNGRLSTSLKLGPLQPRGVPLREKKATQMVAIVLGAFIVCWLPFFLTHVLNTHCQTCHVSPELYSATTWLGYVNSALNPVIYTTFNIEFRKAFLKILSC
#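 Agonist-mode cell screen: cells plated at 1500/well and incubated overnight at 37 °C, then exposed to library compounds for 90 min at 37 °C. Detection reagent was added for 30–60 min at room temperature, and luminescence was read.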
# DRD3 antagonist: qHTS of D3 Dopamine Receptor Antagonist: qHTS. D3R cells, DiscoveRx beta-arrestin luminescence, antagonist mode; active compounds read low. actives 2.5% (n = 360,000). AID 652054, 2013. D(3) dopamine receptor (Homo sapiens), P35462. max response, negative = inhibition, %; in the data active = max response below about -50%; inconclusive = no clear call, values can overlap the other calls; note: % is set by controls: 0 for no effect and ±100 for the full control effect
#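 Cells plated overnight at 1500 cells/well, then exposed to library compounds with dopamine controls for 90 minutes at 37 degrees C. DiscoveRx reagent added for 30–60 minutes at room temperature; luminescence read, quantitative HTS format.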
# KB-3-1 tox: qHTS assay for MDR1-selective chemotherapeutics: Primary screen using the parental adenocarcinoma cell KB-3-1; actives 1.4% (n = 400,000); AID 1347075, 2019; Potency, µM (series often up to 46.1 µM), usual class: cytotoxic; KB-3-1 viability, CellTiter-Glo ATP luminescence, 72 h; note: potency is the fitted concentration of half-maximal effect; % is set by controls: 0 for no effect and ±100 for the full control effect; nearly all actives have a fitted effect of over 60% in size
#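 Luminescent ATP read-out (CellTiter-Glo) measures survival of drug-naive KB-3-1 cells after 72 h compound exposure at 37 °C. Titration series was screened from lowest to highest concentration, with DMSO vehicle plates as background controls.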
# KB-V1 cytotox: qHTS assay for MDR1-selective chemotherapeutics: Primary screen using the drug-selected MDR subline cells KB-V1. KB-V1 MDR cells viability, CellTiter-Glo, 72 h. actives 3.4% (n = 400,000). Potency, µM (top dose mostly 46.1 µM), actives largely listed as cytotoxic. AID 1347076, 2019; note: potency is the fitted concentration of half-maximal effect; % is set by controls: 0 for no effect and ±100 for the full control effect; nearly all actives have a fitted effect of over 60% in size
#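 Cytotoxicity toward P-gp-expressing KB-V1 cells was determined as loss of CellTiter-Glo luminescence after 72 h at 37 degrees C. Compounds were tested in quantitative HTS format across a concentration range, with curves fitted to normalized data.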
# * hit, by the source's call; i = inactive; ? = inconclusive; · = no result given; ! = a repeat was not active; [ ] = remark or other dose. Unless noted, calls come from the whole dose curve; as a rule, active = well fitted curve in the direction sought with a large enough effect; inconclusive = small, poorly fitted or top-dose-only effect, or another doubt; inactive = no such curve, though single readings can be large; an effect the other way counts as inactive or inconclusive.
SMILES,MCF10A rereplic,SW480 rereplic,D3 ag,DRD3 antagonist,KB-3-1 tox,KB-V1 cytotox
COC(=O)CSC1=C(C#N)C(c2ccc(F)cc2)CC(=O)N1 (centres undefined),1.0%,-2.9%,4.8,-14.9,i,i
CCOC(=O)c1ccc(CN(Cc2ccc(Cl)cc2Cl)S(=O)(=O)c2ccc(F)c(C)c2)cc1,·,·,-9.6,·,·,·
Cc1ccc2nc(-c3ccccc3)cc(C(=O)Nc3cccnc3)c2c1,9.7%,-0.7%,7.6,74.7,i,2.91µM*
Cc1noc(NS(=O)(=O)c2ccc(NC(=O)CC(C)C)cc2)c1C,3.0%,1.9%,-10.2,-20.6,i,i
O=C(CSc1ncnc2nc[nH]c12)N1CCN(c2ccc(Cl)cc2)CC1,8.9%,-6.9%,13.8,18.8,18.4µM*,?
O=C(Cc1cccs1)NCCS(=O)(=O)N1CCN(c2ccccc2F)CC1,16.4µM*,23.1µM*,7.9,-17.3,11.6µM*,?
O=C(Nc1ccc(Oc2ccc3ccccc3c2)cc1)c1ccco1,?,13.5%,4.2,6.1,?,?
COCCOC(=O)C1=C(C)NC(C)=C(C(=O)OC(C)C)C1c1cccc([N+](=O)[O-])c1 (centres undefined),?,8.7%,-1.9,20.0,i,i
O=C(COc1ccccc1C(=O)Nc1cccc(F)c1)Nc1ccc(Br)cc1,·,·,·,·,?,i
Clc1nssc1=Nc1ccccc1,-4.3%,-4.5%,-9.5,-15.6,i,i
COc1ccc2nc(-c3ccccc3)nc(SCC(=O)NCC3CCCO3)c2c1 (centres undefined),?,1.9%,32.5*,0.4,i,?
O[C@@H]([C@H](O)[C@H](O)CBr)[C@H](O)CBr,6.8%,?,-5.8,0.0,i,i
CC(NC(=O)c1cc2sccc2n1C)c1ccc2c(c1)OCCO2 (centres undefined),?,-4.2%,2.6,9.0,?,20.6µM*
Cc1cc(C)n(-c2nc(Nc3ccccc3)nc(-n3nc(C)cc3C)n2)n1,4.6%,-9.8%,3.7,1.4,i,i
CC(CCN1CCC(CN2C(=S)NCC2Cc2ccccc2)CC1)c1ccccc1 (centres undefined),?,0.5%,-41.0,-62.8*,i,i
N#CCC(=O)Nc1ccc(C(=O)NCC(c2ccco2)N2CCCCC2)cc1 (centres undefined),-1.2%,0.2%,3.7,-26.0,i,i
Cc1cccc2cc(C#N)c(SCCN3CCCCC3)nc12,?,8.2µM*,-13.6,?,i,?
COc1ccc(/C=N/n2cc(-c3ccccc3)nc2N)cc1,23.1µM*,?,-8.2,?,3.66µM*,7.31µM*
Cc1csc2ncnc(N3CCN(C(=S)Nc4ccc(F)cc4F)CC3)c12,-0.5%,-4.8%,40.7*,19.3,i,i
O=C(CN1CCOCC1)N1CCN(c2nnc(-c3ccccc3)c3ccccc23)CC1,-1.6%,1.4%,1.5,?,i,i
S=c1[nH]c2ccc(Cl)cc2[nH]1,1.9%,-5.4%,-3.3,11.0,i,18.4µM*
Cc1cc(C)c2nc(NNC(=O)c3ccc(S(=O)(=O)N4CCc5ccccc5C4)cc3)sc2c1,?,11.6µM*,16.6,20.5,?,i
CCCN(CCC)C(=O)c1cc2c(=O)n3cccc(C)c3nc2n1C,·,·,-0.3,·,·,·
CCCCCCSc1ccc(-c2nc3ccc(C)cn3c2NCc2ccccc2)cc1,?,-2.1%[9.22 µM],15.3,6.6,?,?
Cc1cccc(OCCCC(=O)Nc2nc3ccccc3[nH]2)c1,8.9%,14.8%,2.4,6.1,?,20.6µM*

# Source: PubChem (National Center for Advancing Translational Sciences (NCATS))
